Laboratory results from the supplement of paper PMC12808144.
Structures can show the parent of a compound that is named as a salt. Values without a mark were called inactive.

Key:
NHEM-hTERT = assay: cell viability relative to DMSO control (fraction of DMSO control); higher = less cytotoxic, active = 0.5 or less; details: 1 µM; 120 h
In short: (§1)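 For 120 h, duplicate wells of 384-well plates held 1 µM of each of 315 approved anti-cancer drugs (TargetMol), spotted acoustically before cells were added in 40 µl per well. Immortalized NHEM-hTERT melanocytes were seeded at 2500/well, and patient-derived Mel-DCC-11 plus its resistant subline Mel-DCC-11-R at 1500/well. The subline was run both without and with 8 µM of its selecting drug, and ATPlite 1step luminescence was read. Viability was normalised to vehicle-treated wells and averaged over the two replicates.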

Mel-DCC-11-R = assay: cell viability relative to DMSO control (fraction of DMSO control); higher = less cytotoxic, active = 0.8 or less; details: 1 µM, 120 h
In short: as §1

Structure (SMILES) | cell viability (NHEM-hTERT) | cell viability (Mel-DCC-11-R; vemurafenib co-treatment 0 µM) | cell viability (Mel-DCC-11-R; vemurafenib co-treatment 8 µM)
CC(C)(C#N)c1cc(Cn2cncn2)cc(C(C)(C)C#N)c1 [Anastrozole] | 1.02 | 1 | 1.01
CC(=O)O[C@@]12CO[C@@H]1C[C@H](O)[C@@]1(C)C(=O)[C@H](O)C3=C(C)[C@@H](OC(=O)[C@H](O)[C@@H](NC(=O)OC(C)(C)C)c4ccccc4)C[C@@](O)([C@@H](OC(=O)c4ccccc4)[C@H]21)C3(C)C [Docetaxel] | 0.707 | 1.07 | 0.609 (active)
CCCCCCCCCCCCCCCCOP(=O)([O-])OCC[N+](C)(C)C [Miltefosine] | 1.17 | 0.843 | 0.936
COc1cc([C@H]2Oc3cc([C@H]4Oc5cc(O)cc(O)c5C(=O)[C@@H]4O)ccc3O[C@@H]2CO)ccc1O [Silibinin] | 0.948 | 0.799 (active) | 0.914
NC(=O)c1cccc2cn(-c3ccc([C@@H]4CCCNC4)cc3)nc12 [Niraparib] | 0.932 | 1.06 | 1.08
Nc1nc([O-])c2c(CCc3ccc(C(=O)N[C@@H](CCC(=O)[O-])C(=O)[O-])cc3)c[nH]c2n1.[Na+].[Na+] [Pemetrexed disodium] | 1.05 | 0.818 | 0.881
O=c1ccn([C@@H]2O[C@H](CO)[C@@H](O)[C@H]2O)c(=O)[nH]1 [Uridine] | 1.05 | 0.931 | 1.09
C[C@@H]1O[C@@H](O[C@H]2[C@H](Oc3cc(O)c4c(c3)O[C@H](c3ccc(O)cc3)CC4=O)O[C@H](CO)[C@@H](O)[C@@H]2O)[C@H](O)[C@H](O)[C@H]1O [Naringin] | 0.986 | 1.02 | 1.19
CC1(C)CCC(C)(C)c2cc(NC(=O)c3ccc(C(=O)O)cc3)ccc21 [Tamibarotene] | 1.09 | 0.958 | 1.21
O=c1cc(O)c(Cl)c[nH]1 [Gimeracil] | 0.996 | 0.944 | 1.13
C/C(=C\c1csc(C)n1)[C@@H]1C[C@@H]2O[C@]2(C)CCC[C@H](C)[C@H](O)[C@@H](C)C(=O)C(C)(C)[C@@H](O)CC(=O)N1 [Ixabepilone] | 0.595 | 0.67 (active) | 0.377 (active)
S=P(N1CC1)(N1CC1)N1CC1 [Triethylenethiophosphoramide] | 0.98 | 0.91 | 0.932
Cc1cn(-c2cc(NC(=O)c3ccc(C)c(Nc4nccc(-c5cnccn5)n4)c3)cc(C(F)(F)F)c2)cn1 [Radotinib] | 1.09 | 1.19 | 1.27
CC(C)Cn1cnc2c(N)nc3ccccc3c21 [Imiquimod] | 1.31 | 0.897 | 1.07
CC(=O)c1c(C)c2cnc(Nc3ccc(N4CCNCC4)cn3)nc2n(C2CCCC2)c1=O.O=S(=O)(O)CCO [Palbociclib Isethionate] | 1.03 | 1.6 | 1.19
COc1cc(N2CCC(N3CCN(C)CC3)CC2)ccc1Nc1ncc(Cl)c(Nc2ccccc2P(C)(C)=O)n1 [Brigatinib] | 0.91 | 1.08 | 0.867
COC(=O)C[C@](O)(CCCC(C)(C)O)C(=O)O[C@@H]1C(OC)=CC23CCCN2CCc2cc4c(cc2[C@H]13)OCO4 (some centres undefined) [Homoharringtonine] | 0.228 (active) | 0.0454 (active) | 0.0543 (active)
C1=C/COCc2cc(ccc2OCCN2CCCC2)Nc2nccc(n2)-c2cccc(c2)COC/1 [Pacritinib] | 1.04 | 1.46 | 1.06
C=CC(=O)Nc1cc(Nc2nccc(-c3cn(C)c4ccccc34)n2)c(OC)cc1N(C)CCN(C)C.CS(=O)(=O)O [Osimertinib mesylate] | 1.14 | 1.21 | 0.744 (active)
C#Cc1cccc(Nc2ncnc3cc4c(cc23)OCCOCCOCCO4)c1 [Icotinib] | 1.18 | 1.1 | 0.849
Cn1nnc(-c2ccc(-c3ccc(N4C[C@H](CO)OC4=O)cc3F)cn2)n1 [Torezolid] | 0.958 | 0.848 | 0.663 (active)
Nc1nc(=O)c2c([nH]1)NC[C@H](CNc1ccc(C(=O)N[C@@H](CCC(=O)[O-])C(=O)[O-])cc1)N2C=O.[Ca+2] [Calcium Levofolinate] | 1.02 | 1.8 | 1.27

Structure (SMILES) | cell viability (NHEM-hTERT) | cell viability (Mel-DCC-11-R; vemurafenib co-treatment 0 µM) | cell viability (Mel-DCC-11-R; vemurafenib co-treatment 8 µM)
N#CC[C@@H](C1CCCC1)n1cc(-c2ncnc3[nH]ccc23)cn1 [S-Ruxolitinib] | 0.987 | 1.01 | 1.28
Nc1ncnc2c1ncn2[C@@H]1O[C@H](CO)[C@@H](O)[C@@H]1O [Vidarabine] | 1.02 | 1.11 | 1.1
COc1ccc2[nH]cc(CCNC(C)=O)c2c1 [Melatonine] | 0.936 | 0.786 (active) | 0.839
CS(=O)(=O)CCNCc1ccc(-c2ccc3ncnc(Nc4ccc(OCc5cccc(F)c5)c(Cl)c4)c3c2)o1 [Lapatinib] | 0.822 | 1.12 | 0.841
O.S=c1nc[nH]c2nc[nH]c12 [6-Mercaptopurine monohydrate] | 0.937 | 0.725 (active) | 0.881
CCOC(=O)[C@@H](N)Cc1ccc(-c2cc(O[C@H](c3ccc(Cl)cc3-n3ccc(C)n3)C(F)(F)F)nc(N)n2)cc1.O=C(O)CNC(=O)c1ccccc1 [Telotristat Etiprate] | 1.04 | 1.08 | 1.07
O=C(/C=C/c1cccc(S(=O)(=O)Nc2ccccc2)c1)NO [Belinostat] | 0.737 | 0.839 | 0.659 (active)
CO[C@H]1C[C@@H]2CC[C@@H](C)[C@@](O)(O2)C(=O)C(=O)N2CCCC[C@H]2C(=O)O[C@H]([C@H](C)C[C@@H]2CC[C@@H](O)[C@H](OC)C2)CC(=O)[C@H](C)/C=C(\C)[C@@H](O)[C@@H](OC)C(=O)[C@H](C)C[C@H](C)/C=C/C=C/C=C/1C [Rapamycin] | 0.819 | 1.54 | 0.783 (active)
O=C1c2c(O)ccc(O)c2C(=O)c2c(NCCNCCO)ccc(NCCNCCO)c21 [Mitoxantrone] | 0.695 | 1.26 | 0.574 (active)
CC1(C)O[C@H]2CC(=O)OC[C@]23[C@H]2CC[C@@]4(C)[C@H](c5ccoc5)OC(=O)[C@H]5O[C@]54[C@]2(C)C(=O)C[C@@H]13 [Limonin] | 1.21 | 0.857 | 1.11
CNNCc1ccc(C(=O)NC(C)C)cc1.Cl [Procarbazine hydrochloride] | 1.13 | 1.04 | 1.25
COc1ccc([C@@H]2CC(=O)c3c(O)cc(O)cc3O2)cc1O [Hesperetin] | 0.971 | 0.891 | 1.05
COC(=O)/C=C/C(=O)OC [Dimethyl fumarate] | 1.33 | 1.06 | 1.13
Cc1ccc(-c2ncc(Cl)cc2-c2ccc(S(C)(=O)=O)cc2)cn1 [Etoricoxib] | 1.17 | 1.11 | 1.06
CC[C@@]1(O)C(=O)OCc2c1cc1n(c2=O)Cc2cc3c(CN(C)C)c(O)ccc3nc2-1.Cl [Topotecan hydrochloride] | 0.768 | 0.645 (active) | 0.339 (active)
O=[N+]([O-])c1cncn1CCN1CCOCC1 [Nimorazole] | 1.14 | 1.02 | 1.08
CC(=O)O[C@H]1C(=O)[C@]2(C)[C@@H](O)C[C@H]3OC[C@@]3(OC(C)=O)[C@@H]2[C@@H](OC(=O)c2ccccc2)[C@]2(O)C[C@H](OC(=O)[C@H](O)[C@@H](NC(=O)c3ccccc3)c3ccccc3)C(C)=C1C2(C)C [Paclitaxel] | 0.569 | 1.06 | 0.526 (active)
COc1ccc(/C=C\c2cc(OC)c(OC)c(OC)c2)cc1OP(=O)([O-])[O-].[Na+].[Na+] [Fosbretabulin Disodium] | 0.64 | 0.57 (active) | 0.421 (active)
Cc1coc2c1C(=O)C(=O)c1c-2ccc2c(C)cccc12 [Tanshinone I] | 0.983 | 1.03 | 0.825
Cl.Cl.Cl.Cl.Cl.Cl.Cl.Cl.c1cc(CN2CCCNCCNCCCNCC2)ccc1CN1CCCNCCNCCCNCC1 [AMD 3100 octahydrochloride] | 1.14 | 0.999 | 0.984
C/C=C1/NC(=O)[C@H]2CSSCC/C=C/[C@H](CC(=O)N[C@H](C(C)C)C(=O)N2)OC(=O)[C@H](C(C)C)NC1=O [Romidepsin] | 0.0685 (active) | 0.0525 (active) | 0.0432 (active)
